Assay outcomes: PubChem BioAssay, several laboratories
Measles CPE = protection of cells from measles virus | 140,000 tested, 1.5% active | protection (pct of control), % at 4 µM | Measles virus-infected cells, CPE protection, absorbance; in the data active = protection mostly above about 24%, no sharp cut-off; inactive = mostly below about 26%
sEH inh = inhibitors of human soluble epoxide hydrolase. recombinant human sEH enzymatic activity assay. inhibition, % at 2 µM. 91,000 tested, 0.34% active; in the data active = inhibition above about 80%
Target sequence (P34913 whole entry, looked up): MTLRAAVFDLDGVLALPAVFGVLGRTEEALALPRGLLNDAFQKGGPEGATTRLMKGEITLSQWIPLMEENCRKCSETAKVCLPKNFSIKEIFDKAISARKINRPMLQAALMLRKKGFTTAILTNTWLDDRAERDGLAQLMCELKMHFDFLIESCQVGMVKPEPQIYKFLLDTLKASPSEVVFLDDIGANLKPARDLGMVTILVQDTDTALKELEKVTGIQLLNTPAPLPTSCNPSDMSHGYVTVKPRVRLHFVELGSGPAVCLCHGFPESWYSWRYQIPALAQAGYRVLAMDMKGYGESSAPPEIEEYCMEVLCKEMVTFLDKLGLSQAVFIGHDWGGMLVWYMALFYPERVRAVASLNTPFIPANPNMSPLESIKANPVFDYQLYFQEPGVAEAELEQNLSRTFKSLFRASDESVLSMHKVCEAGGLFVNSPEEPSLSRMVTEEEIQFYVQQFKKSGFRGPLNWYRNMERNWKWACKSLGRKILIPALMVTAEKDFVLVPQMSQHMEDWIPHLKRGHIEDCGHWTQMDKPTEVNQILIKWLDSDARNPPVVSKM
MRP-1 activ = MRP-1 activation; 140,000 tested, 0.61% active; viability increase, % at 10 µM; H69AR cells + doxorubicin, viability rescue, CellTiter-Glo;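 active = viability gain under doxorubicin at or above a set limit, the compound median plus 3 SD, cut at about 4.7% in these data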;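 also: MRP-1 overexpressing cells given doxorubicin 25 µM after compound pretreatment; 18-22 h compound pretreatment then 72 h with doxorubicin before readout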
MRP resist rev = reverses drug resistance mediated by MRP. H69AR cells + 2 uM doxorubicin, CellTiter-Glo, 72 h. differential viability (reversal), % at 10 µM. 85,000 tested, 0.04% active. AID 602;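 active = viability drop by adding the cancer drug above about 55%, with treated viability meeting a 40% cutoff, limit read from the data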;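 also: larger differential means the compound sensitizes cells more to doxorubicin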
sdo1 growth = restores growth of sdo1-depleted yeast | S. cerevisiae sdo1-depleted JHY4D growth rescue, OD600 30 h; stronger effect = higher value; pdr5 snq2 efflux-pump mutant strain | AID 817 | z-score at 10 µM | 140,000 tested, 0.21% active;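 active = z-score above 3 at both the 24 hr and the 30 hr optical density reads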
sEH activator = increases human soluble epoxide hydrolase activity; P34913; purified human sEH enzymatic activity, activator screen; activation, % at 2 µM; 91,000 tested, 0.04% active; in the data active = activation above about 37%
sdo1 rescue conf = confirmation of growth rescue in SDO1-depleted yeast, bone marrow failure; 440 tested, 44% active; OD recovery (concentration not given with the values); shares compounds with sdo1 growth; S. cerevisiae JHY4D (SDO1-depleted) growth rescue, OD600, 30 h; stronger effect = higher value; efflux-deficient strain, SNQ2 and PDR5 mutated;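 active = yeast growth recovered at 30 hours, either rising with dose fitted slope above 0.001 or with average optical density gain above 0.07, some results past the limit were not filed as active; inactive = growth falling with dose or no effect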
Hits are given with their value; - = inactive; . = no result shown. In the library only some 2.5% were active in any assay of this set; here they are far more common.

SMILES	Measles CPE	sEH inh	MRP-1 activ	MRP resist rev	sdo1 growth	sEH activator	sdo1 rescue conf
COc1cccc(NC(=O)c2oc3ccccc3c2NC(=O)C(C)(C)C)c1	-	-	-	-	-	-	.
Nc1nc(-c2ccco2)c(-c2ccco2)s1	-	-	-	-	13	-	0.071
Cc1ccc(SCCC(=O)Nc2ccccc2C(=O)N2CCOCC2)cc1	-	.	-	.	4.1	.	-
COc1ccc2nc(SC(C(=O)c3ccccc3)c3ccccc3)nc(C)c2c1 (stereo not given)	-	.	-	.	-	.	-
O=C1COc2ccc(C(=O)COC(=O)c3ccc4ccccc4n3)cc2N1	-	-	-	-	-	-	0.099
CN1CCN(c2ccc(Cl)cc2NC(=O)c2ccc(S(=O)(=O)N(C)C)cc2)CC1	-	-	-	.	4.3	-	-
O=C(C(Cc1ccccc1)NS(=O)(=O)c1cccc2cccnc12)N1CCc2ccccc21 (stereo not given)	-	-	-	-	-	-	.
CC(=O)c1ccc(NC(=O)c2ccc(COc3ccccc3[N+](=O)[O-])o2)cc1	-	.	-	.	-	.	0.097
O=C(/C(=C(\[O-])c1ccccc1)[n+]1ccc2ccccc2c1)c1ccccc1	-	.	-	.	7.9	.	-
COc1ccccc1NCCC(=O)OCC(=O)NC1CCCCCC1	-	.	-	.	-	.	.
O=C(O)CCCn1nc(C(F)(F)F)c2c1CCCCC2	-	-	-	-	3.4	-	0.061
O=[N+]([O-])c1cccc(CSc2nnc(Cc3ccccc3)n2-c2ccc(F)cc2)c1	-	.	-	.	-	.	.
CCOC(=O)C(O)(NC(=O)c1cccnc1)C(F)(F)F (stereo not given)	-	-	-	-	8.1	-	0.093
O=C1c2ccccc2-c2c1cccc2C(=O)N1CCCCCC1	-	.	-	.	-	.	.
NC(=S)N/N=C/c1ccc(-c2cc(Cl)cc(Cl)c2)o1	-	-	-	-	-	-	.
C/C(=N\NC(=O)CCC(=O)Nc1ccccc1)c1cccs1	-	.	-	.	-	.	.
COc1cc(C(=O)NCCc2cn3ccc(C)cc3n2)cc(OC)c1OC	-	-	-	-	-	-	.
CC12CCC(C(=O)Nc3nccs3)(OC1=O)C2(C)C (stereo not given)	-	-	-	-	3	-	0.091
O=C(CSc1nnc(NC(=O)c2ccccc2Cl)s1)Nc1ccc2c(c1)oc1ccccc12	-	.	-	.	-	.	.
Cc1nc(Nc2ccc(S(N)(=O)=O)cc2)oc1C	-	-	-	-	6.5	-	-
Cc1csc(NC(=O)CCc2c(C)nc3cc(-c4ccc(Cl)cc4)nn3c2C)n1	-	.	-	.	-	.	.
CC1=Nn2c(nnc2-c2n[nH]c3c2CCC3)SC1	-	-	-	-	-	-	.
O=C(CCSc1ccccc1)Nc1ccccc1C(=O)N1CCCC1	-	.	-	.	-	.	.
COC(=O)c1sccc1NC(=O)c1cc(-c2ccc(C)cc2C)nc2ccccc12	-	-	-	.	-	-	.
CCOC(=O)c1cccc(NC(=O)CSc2nnc(COc3ccccc3C)o2)c1	-	-	-	-	-	-	-
SMILES	Measles CPE	sEH inh	MRP-1 activ	MRP resist rev	sdo1 growth	sEH activator	sdo1 rescue conf
CC1(C)CC(=O)C2=C(C1)N(c1ccccc1)C(=O)C2(O)C(F)(F)F (stereo not given)	-	.	-	.	-	.	.
Nc1ccc(-n2nncc2-c2ccc(Cl)cc2)cc1	-	-	-	.	13	-	-
COc1cccc(C(=O)Nc2cccc(-c3nnc(-c4ccco4)o3)c2)c1	-	-	-	-	4.7	-	-
COC(=O)C1=C(C)NC(C)=C(C(=O)OC)C1c1ccc(OC(=O)c2ccco2)cc1	-	-	-	-	10	-	0.079
N#C/C(=C1/CCCCCN1)c1nc2ccccc2[nH]1	-	-	-	-	-	-	.
Cc1cc(N2CCOCC2)nc(SCC(=O)c2ccccc2)n1	-	.	-	-	-	.	0.085
Cn1cc(C(=O)N2CCc3ccccc32)cn1	-	.	-	.	-	.	.
COc1ccc(-c2[nH]ncc2/C=C(/C#N)C(=O)NC2CCCCC2)cc1	-	-	-	.	-	-	.
CC(NC(=O)Cc1ccccc1)c1ccc(F)cc1 (stereo not given)	-	.	-	.	-	.	.
COc1ccc(C(=O)N=c2nc3ccccn3s2)cc1	-	.	-	-	-	.	0.085
CN1CCN(CC(=O)Nc2ccc(OCc3ccccc3)cc2)CC1	-	-	-	.	4.4	-	-
O=C(CSc1ncn[nH]1)Nc1nc(-c2ccccc2)ns1	-	-	-	-	-	-	-
NC1=NC2CS(=O)(=O)CC2S1 (stereo not given)	-	.	-	.	-	.	.
COc1ccc(N(CC(=O)N2CCc3ccccc3C2)S(C)(=O)=O)cc1OC	-	-	-	-	-	-	.
Cc1ccc(CCNC(=O)C2CCCN(S(=O)(=O)c3c(C)noc3/C=C/N(C)C)C2)cc1 (stereo not given)	-	-	-	-	-	-	.
CC12CCC(C(=O)N(NC(=O)c3cccnc3)C1=O)C2(C)C (stereo not given)	-	.	-	.	6.2	.	-
CC(=O)Nc1ccc(/C(C)=N/NC(=O)c2ccccc2Cl)cc1	-	.	-	.	-	.	.
O=C(CSc1nc(Nc2ccccc2)nc(N2CCOCC2)n1)N1CCCC1	-	-	-	-	4	-	-
CCSc1nnc(NC(=O)c2cc(C)on2)s1	-	-	-	-	-	-	.
CC(=O)Nc1ccc(SCC(=O)N(CCC#N)c2cc(C)cc(C)c2)cc1	-	-	-	.	3.9	-	0.084
CCOC(=O)/C=C1\SCC(=O)N1CC(=O)NC12CC3CC(CC(C3)C1)C2	-	-	-	.	14	-	0.084
S=C(NCCN1CCOCC1)Nc1ccccc1Cl	-	.	-	.	-	.	.
CC(c1ccccc1)N1C(=O)c2ccccc2C1O (stereo not given)	-	-	-	-	-	-	.
CC(=O)N/C(=C\c1ccc(F)cc1)C(=O)OC(C)C	-	.	-	.	3.4	.	0.098
CCOC(=O)N1CCN(C(=O)CN(c2ccc3c(c2)OCO3)S(C)(=O)=O)CC1	-	-	-	-	-	-	.
SMILES	Measles CPE	sEH inh	MRP-1 activ	MRP resist rev	sdo1 growth	sEH activator	sdo1 rescue conf
O=C(CSc1nnc(SCC(=O)c2ccco2)s1)c1ccco1	-	-	-	-	-	-	-
O=C(Nc1ccccc1)C1CC(=O)N(C2CCCCC2)C1 (stereo not given)	-	-	-	-	4.1	-	-
CCOc1cc(NC(=O)c2ccco2)c(OCC)cc1NC(=O)c1cc(OC)c(OC)c(OC)c1	-	-	-	-	-	-	-
CCCn1c(SCC(=O)Nc2ccccc2C(=O)OC)nc2c1c(=O)n(C)c(=O)n2C	-	-	-	-	-	-	.
Brc1ccc(NC2=Nc3ccccc3CC2)cc1	-	-	-	-	13	-	0.075
CCCn1c(C)cc(/C=C(\C#N)C(=O)OCC(=O)NC(=O)NCC)c1C	-	-	-	-	-	-	.
CCN=C1S/C(=C\c2cn(CC)c3ccccc23)C(=O)N1CC	-	.	-	.	7.9	.	0.092
